Test [1] is described as follows: antimalarial activity against Dd2 strain (AID 2302;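 active = growth inhibition above 50% at the single 2 µM test dose, taken to imply half-maximal potency below 2 µM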;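 also: 0% = DMSO untreated growth and 100% = chloroquine plus artemisinin killed control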). The following applies: P. falciparum Dd2 in RBCs, LDH growth readout, 72 h; at 2 µM; active compounds read high.
A short description of test [2]: human hepatoma cell viability loss – ATP luminescence, cytotoxicity control for P. falciparum antimalarial project, primary screen (AID 2303;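 active = inhibition above 50%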;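 also: 0% = DMSO wells and 100% = digitonin-killed cells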). To be noted: HepG2 viability, 24-48 h, at 10 µM, active compounds read high.
Test [3] deals with L-lactate dehydrogenase (Plasmodium falciparum (isolate CDC / Honduras)) (UniProt Q27743). The test is described as follows: PfLDH activity inhibition – cell lysate, 3D7 strain, counter-screen for P. falciparum growth inhibition project (AID 2304).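 Also: 0% = vehicle and 100% = reference inhibitor.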 The following applies: P. falciparum 3D7 crude extract, LDH APAD/NBT absorbance; at 2 µM; active compounds read high. Background: A counterscreen serves to expose hits that act by an unwanted route or on another target.

The nature of test [4]: inhibition of 3D7 malaria parasite growth – strain 3D7 (AID 2306).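 Also: 0% = DMSO wells and 100% = chloroquine plus artemisinin control wells.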 The following applies: P. falciparum 3D7 erythrocytic growth, LDH absorbance, 72 h; at 2 µM; active compounds read high.
For test [5], the target named is Calcium-dependent protein kinase 1 (Plasmodium falciparum (isolate 3D7)) (UniProt P62344). The test is described as follows: PfCDPK1 kinase inhibitors, biochemical, TCAMS library (AID 1159585; cut-off not given, nearly all actives have IC50 up to about 0.98 µM;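 also: inhibitors leave more ATP so luminescence rises with inhibition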). The following applies: recombinant PfCDPK1, Kinase-Glo ATP depletion luminescence. Background: In Kinase-Glo more light means more ATP remaining.
The target of test [6] is Plasmodium falciparum protein kinase 6 (PK6, PF3D7_1337100) (UniProt Q8IDW1). The test is described as follows: PfPK6 kinase inhibitors, biochemical, TCAMS library (AID 1159586). The following applies: recombinant PfPK6, Kinase-Glo ATP depletion luminescence.
Test [7] addresses Protein kinase 7 (PK7), Plasmodium falciparum 3D7 (PF3D7_0213400) (UniProt Q7YTF7). Kind of test: inhibition of Plasmodium PK7 catalytic activity – biochemical, TCAMS antimalarial set, Kinase-Glo luminescence (AID 1159587). The following applies: recombinant PfPK7, Kinase-Glo ATP depletion luminescence.
The target of test [8] is Calcium-dependent protein kinase 4 (Plasmodium falciparum (isolate 3D7)) (UniProt Q8IBS5). The test is described as follows: PfCDPK4 kinase inhibitors, biochemical, TCAMS library (AID 1159588; cut-off not given, nearly all actives have IC50 up to about 0.91 µM). To be noted: recombinant PfCDPK4, Kinase-Glo ATP depletion luminescence.

A number with no mark means an inactive call. For some of these results: Measured potencies and affinities stand elsewhere. Activity calls are given as the source filed them. Unless noted, no rule for the calls is given here.

This is an account of results in PubChem BioAssay.

Protein kinase 7 (PK7), Plasmodium falciparum 3D7 (PF3D7_0213400), sequence (Q7YTF7 1-343): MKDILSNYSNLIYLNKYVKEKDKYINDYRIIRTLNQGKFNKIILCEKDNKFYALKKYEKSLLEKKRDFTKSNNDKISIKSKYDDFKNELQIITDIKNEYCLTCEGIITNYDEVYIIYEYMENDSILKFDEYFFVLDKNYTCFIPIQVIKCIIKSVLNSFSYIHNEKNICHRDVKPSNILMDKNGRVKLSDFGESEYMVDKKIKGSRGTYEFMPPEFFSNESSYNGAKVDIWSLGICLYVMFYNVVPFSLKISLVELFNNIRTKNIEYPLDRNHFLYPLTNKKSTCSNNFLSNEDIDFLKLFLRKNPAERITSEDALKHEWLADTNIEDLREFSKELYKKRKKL
Calcium-dependent protein kinase 4 (Plasmodium falciparum (isolate 3D7)), sequence (Q8IBS5 whole entry, looked up): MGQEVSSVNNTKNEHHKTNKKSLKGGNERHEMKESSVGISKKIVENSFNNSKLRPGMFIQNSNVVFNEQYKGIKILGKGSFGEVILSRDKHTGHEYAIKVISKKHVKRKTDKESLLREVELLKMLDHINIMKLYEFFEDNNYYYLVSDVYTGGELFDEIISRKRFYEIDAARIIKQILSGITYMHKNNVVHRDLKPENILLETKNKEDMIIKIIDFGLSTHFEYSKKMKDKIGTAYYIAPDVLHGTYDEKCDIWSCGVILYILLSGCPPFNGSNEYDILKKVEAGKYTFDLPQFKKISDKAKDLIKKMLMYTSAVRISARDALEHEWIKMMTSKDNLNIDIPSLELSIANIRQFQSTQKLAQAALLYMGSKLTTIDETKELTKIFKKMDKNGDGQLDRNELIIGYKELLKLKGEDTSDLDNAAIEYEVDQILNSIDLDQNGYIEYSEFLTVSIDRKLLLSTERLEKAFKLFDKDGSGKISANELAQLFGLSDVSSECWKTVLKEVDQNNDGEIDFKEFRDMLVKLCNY
Plasmodium falciparum protein kinase 6 (PK6, PF3D7_1337100), sequence (Q8IDW1 1-305): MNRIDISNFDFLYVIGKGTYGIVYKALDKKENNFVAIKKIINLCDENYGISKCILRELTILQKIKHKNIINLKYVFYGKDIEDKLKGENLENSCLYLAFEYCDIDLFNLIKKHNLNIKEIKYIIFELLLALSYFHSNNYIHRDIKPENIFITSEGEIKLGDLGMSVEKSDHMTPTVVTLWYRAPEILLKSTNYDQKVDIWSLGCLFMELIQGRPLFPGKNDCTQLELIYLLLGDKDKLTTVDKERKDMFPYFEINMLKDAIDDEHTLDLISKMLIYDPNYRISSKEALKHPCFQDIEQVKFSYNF
L-lactate dehydrogenase (Plasmodium falciparum (isolate CDC / Honduras)), sequence (Q27743 whole entry, looked up): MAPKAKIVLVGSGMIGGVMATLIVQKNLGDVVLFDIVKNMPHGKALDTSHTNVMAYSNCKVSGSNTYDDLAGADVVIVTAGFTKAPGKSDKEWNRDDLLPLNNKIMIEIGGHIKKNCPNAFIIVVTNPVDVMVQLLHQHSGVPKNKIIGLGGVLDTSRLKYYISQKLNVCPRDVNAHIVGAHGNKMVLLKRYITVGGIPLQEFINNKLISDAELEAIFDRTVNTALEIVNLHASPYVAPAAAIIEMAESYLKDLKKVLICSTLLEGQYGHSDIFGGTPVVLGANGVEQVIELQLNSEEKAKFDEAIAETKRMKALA
Calcium-dependent protein kinase 1 (Plasmodium falciparum (isolate 3D7)), sequence (P62344 whole entry, looked up): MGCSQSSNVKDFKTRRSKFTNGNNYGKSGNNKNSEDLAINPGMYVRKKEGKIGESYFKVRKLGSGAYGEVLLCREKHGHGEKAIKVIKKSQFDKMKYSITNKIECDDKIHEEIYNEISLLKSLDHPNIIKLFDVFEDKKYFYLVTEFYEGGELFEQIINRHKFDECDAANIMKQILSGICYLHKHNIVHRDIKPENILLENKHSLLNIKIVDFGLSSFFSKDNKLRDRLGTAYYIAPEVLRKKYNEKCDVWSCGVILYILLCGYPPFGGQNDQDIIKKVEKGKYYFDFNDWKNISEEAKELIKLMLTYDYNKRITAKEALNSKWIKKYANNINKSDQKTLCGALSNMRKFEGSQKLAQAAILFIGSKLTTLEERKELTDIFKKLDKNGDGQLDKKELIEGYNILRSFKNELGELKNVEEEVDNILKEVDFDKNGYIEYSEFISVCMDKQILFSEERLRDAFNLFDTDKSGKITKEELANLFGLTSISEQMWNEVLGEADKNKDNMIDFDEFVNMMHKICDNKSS

In the case of `CCN(CC)CCCC(C)Nc1cc(C=Cc2ccc([N+](=O)[O-])cc2)nc2ccc(OC)cc12` (stereo not given), the growth inhibition in test [1] and in test [4] was 100% (active) in each case. In addition, the figures for the inhibition in test [2] and in test [3] were 37% and 4%, respectively. For the same compound, the outcome in test [5], in test [6], in test [7] and in test [8] was inactive.

For the compound `Cc1ncc([N+](=O)[O-])n1CCOC(=O)NC(NCC1COc2ccccc2O1)C(Cl)(Cl)Cl` (stereo not given), the results for the growth inhibition in test [1] and in test [4] were 78% (active) and 101% (active), respectively. Besides, the figures for the inhibition in test [2] and in test [3] were -9% and -4%, respectively. For the same compound, the outcome in test [5], in test [6], in test [7] and in test [8] was inactive.

In the case of `CN1CCN(Cc2cc3cc(NC(=O)/C=C/c4cccc(Cl)c4)ccc3s2)CC1`, the figures for the growth inhibition in test [1] and in test [4] were 72% (active) and 100% (active), respectively. For the same compound, the values for the inhibition in test [2] and in test [3] were 54% (active) and 1%, respectively. Moreover, the result in test [5], in test [6], in test [7] and in test [8] was inactive.

With `c1ccc(-c2ccc3c(Nc4ccc5[nH]ncc5c4)ccnc3c2)nc1`, the values for the growth inhibition in test [1] and in test [4] were 99% (active) and 100% (active), respectively. Besides, the inhibition was 99% (active) in test [2] and 4% in test [3]. Moreover, the result in test [5], in test [6], in test [7] and in test [8] was inactive.

In the case of `O=C(Nc1cccc(CN2CCCN(Cc3cccc(Cl)c3)CC2)c1)c1ccc(Cl)c(Cl)c1`, the growth inhibition in test [1] was 17%; in test [4], 89% (active). In addition, the inhibition is 18% in test [2] and -1% in test [3]. The result in test [5], in test [6], in test [7] and in test [8] was inactive.

Take `O=C(/C=C/c1ccc(Cl)c(Cl)c1)NC1CCC(CN2CCC(c3cc4ccccc4[nH]3)CC2)CC1` (stereo not given): the growth inhibition is -7% in test [1] and 96% (active) in test [4]. In addition, the inhibition in test [2] was 19%; in test [3], 1%. In addition, the result in test [5], in test [6], in test [7] and in test [8] was inactive.

As to `O=C(Nc1ccc(OC2CCN(Cc3ccsc3)CC2)c(Cl)c1)c1ccc(F)cc1`, the figures for the growth inhibition in test [1] and in test [4] were 83% (active) and 98% (active), respectively. Moreover, the values for the inhibition in test [2] and in test [3] were 31% and 0%, respectively. In addition, the result in test [5], in test [6], in test [7] and in test [8] was inactive.

On to `Cc1cc(N)c2cc(NC(=O)c3cccc4ccccc34)ccc2n1`, for which the growth inhibition in test [1] is 13%; in test [4], 98% (active). Also, the inhibition is 18% in test [2] and 4% in test [3]. Further, the outcome in test [5], in test [6], in test [7] and in test [8] was inactive.

In the case of `O=C(Nc1cccc(N2CCC(NCCCc3ccncc3)CC2)c1)c1cccc(C(F)(F)F)c1`, the growth inhibition in test [1] is 50% (active); in test [4] it was 96% (active). Also, the inhibition in test [2] is 11%; in test [3], 4%. The outcome in test [5], in test [6], in test [7] and in test [8] was inactive.

Take `O=C(c1cc(-c2ccco2)[nH]n1)N1CCN(S(=O)(=O)c2ccc(Br)cc2)CC1`: the growth inhibition was 90% (active) in test [1] and 95% (active) in test [4]. Also, the values for the inhibition in test [2] and in test [3] were 1% and -5%, respectively. Moreover, the result in test [5], in test [6], in test [7] and in test [8] was inactive.

`CCCCCCN1CCC(CNCc2cccc(Cl)c2)CC1`: the growth inhibition in test [1] is 13%; in test [4] it was 85% (active). For the same compound, the inhibition in test [2] is 8%; in test [3], 1%. Moreover, the outcome in test [5], in test [6], in test [7] and in test [8] was inactive.

On to `CCOc1cc(C(=O)N[C@@H](Cc2ccccc2)[C@H](O)CNCc2cc(OC)cc(OC)c2)cc(N2CCCC2=O)c1`, for which the growth inhibition in test [1] was 63% (active); in test [4], 94% (active). Further, the inhibition in test [2] was 0%; in test [3] it was 4%. The result in test [5], in test [6], in test [7] and in test [8] was inactive.

In the case of `N#CCCN1CCN(Cc2ccc(-c3ccc(-c4nc5ccc(F)cc5[nH]4)s3)cc2)CC1`, the results for the growth inhibition in test [1] and in test [4] were 38% and 99% (active), respectively. The inhibition in test [2] was 58% (active); in test [3], 6%. Also, the outcome in test [5], in test [6], in test [7] and in test [8] was inactive.

Regarding `COc1ccc2nccc([C@@H](O)CN3CCC(NC(=O)/C=C/c4cc(F)cc(NC(C)=O)c4)CC3)c2c1`, the growth inhibition in test [1] is 49%; in test [4], 97% (active). Further, the inhibition in test [2] was 7%; in test [3] it was 5%. Besides, the outcome in test [5], in test [6], in test [7] and in test [8] was inactive.

With `Cc1ccc(NC(=O)c2ccc(N3CCN(c4ccncc4)CC3)cc2)cc1F`, the figures for the growth inhibition in test [1] and in test [4] were 79% (active) and 100% (active), respectively. For the same compound, the inhibition in test [2] was 47%; in test [3], -1%. Also, the result in test [5], in test [6], in test [7] and in test [8] was inactive.

In the case of `CCNc1cc(C(=O)N[C@@H](Cc2ccccc2)[C@H](O)CNC2(CC)CC2)cc(N2CCCCS2(=O)=O)c1`, the growth inhibition in test [1] is 94% (active); in test [4] it was 97% (active). Moreover, the inhibition in test [2] is 59% (active); in test [3] it was 0%. In addition, the outcome in test [5], in test [6], in test [7] and in test [8] was inactive.

Take `N#Cc1ccc(N2CCN(Cc3cccc(-c4ccc(-c5nc6ccccc6[nH]5)cc4)c3)CC2)nc1`: the growth inhibition in test [1] was 40%; in test [4], 89% (active). The results for the inhibition in test [2] and in test [3] were 45% and -1%, respectively. For the same compound, the outcome in test [5], in test [6], in test [7] and in test [8] was inactive.

Regarding `Nc1ccc2[nH]cc(C3CCN(CC4CCC(NC(=O)/C=C/c5ccccc5Cl)CC4)CC3)c2n1` (stereo not given), the growth inhibition in test [1] is 45%; in test [4], 100% (active). Further, the inhibition in test [2] was 7%; in test [3], -3%. For the same compound, the result in test [5], in test [6], in test [7] and in test [8] was inactive.

`CC(C)c1sc(N2CCN(C)CC2)nc1C(=O)NCCc1ccc(Br)cc1`: the results for the growth inhibition in test [1] and in test [4] were 60% (active) and 89% (active), respectively. In addition, the inhibition in test [2] and in test [3] was -1% throughout. Also, the outcome in test [5], in test [6], in test [7] and in test [8] was inactive.

For `CCOC(=O)c1ccc(-c2cnoc2-c2cc(CC)c(OC)cc2O)o1`, the growth inhibition in test [1] is 97% (active); in test [4] it was 101% (active). For the same compound, the inhibition is 12% in test [2] and 1% in test [3]. Besides, the outcome in test [5], in test [6], in test [7] and in test [8] was inactive.

The inhibition is the relative decrease from the control value, in per cent.
